Shown are actives, neighbours in structure and some others; about 1.6% of the full set was active somewhere.
p53ts 32C tox: qHTS Screen for Compounds that Selectively Target Cancer Cells with p53 Mutations: Cytotoxicity of p53ts Cells at the Permissive Temperature. AID 924, 2007. H1299-p53A138V at 32C, ATP luminescence viability, 24 h. Potency, µM (highest dose often 46.1 µM), hits mostly cytotoxic. 130,000 tested, 0.93% active; note: nearly all actives have a fitted effect of over 55% in size
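Viability by ATPlite luminescence after 24 h compound treatment (up to 46 uM) at the permissive 32C. Cells are H1299 carrying p53 A138V. Scale runs from DMSO basal to 100 uM tamoxifen as full kill; AC50 from Hill fits.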
p53ts 39C kill: qHTS Screen for Compounds that Selectively Target Cancer Cells with p53 Mutations: Cytotoxicity of p53ts Cells at the Nonpermissive Temperature; H1299-p53A138V viability at 39C, ATP luminescence, 24 h; Potency, µM (top dose mostly 46.1 µM), actives largely listed as cytotoxic; 130,000 tested, 1.5% active; note: nearly all actives have a fitted effect of over 55% in size
Peg3 imprint: qHTS Assay for Compounds that Induce Erasure of Genomic Imprints; mouse ES Peg3-LacZ reporter, beta-gal luminescence, 40 h; Potency, µM (highest dose often 60.7 µM), hits mostly activators; 110,000 tested, 0.02% active
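Gelatin-coated wells received 300 freshly trypsinized female ES cells with a Peg3LacZ-Neo reporter on the maternal allele, then incubated 40 hours at 37C. BetaGlo was added for 5 minutes at room temperature before a single luminescence read.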
IkB sig inh: IkB Signaling; ABC-DLBCL IkBa-CBG/CBR dual luciferase ratio, 4 h; response scale: scaled: untreated 0%, proteasome inhibitor 100%; 110,000 tested, 0.04% active; AID 445, 2006; Potency, µM (series often up to 57.1 µM); active = well fitted curve in the direction sought with a large enough effect in the signal ratio, not every such curve was filed as active; inconclusive = small, poorly fitted or top-dose-only effect, or a change in a side signal; the % refers to the signal ratio;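 note: the direction sought is a rising ratio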
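Curves were fitted separately to fusion (green), unfused (red) and ratio luminescence, then classed by r2, magnitude and activity. Cells: OCI-Ly3, 4 h compound plus doxycycline at 37C; 10 uM MG-132 defined full response.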
A number is an active result; 0 = inactive; ? = inconclusive; - = no result shown; ! = a repeat was not active; [ ] = another dose, or the depositor's remark. Unless noted, calls come from the whole dose curve; as a rule, active = well fitted curve in the direction sought with a large enough effect; inconclusive = small, poorly fitted or top-dose-only effect, or another doubt; inactive = no such curve, though single readings can be large; an effect the other way counts as inactive or inconclusive.

SMILES	p53ts 32C tox	p53ts 39C kill	Peg3 imprint	IkB sig inh
Cc1cc(N2CCN(C)CC2)nc2ccc(NC(=O)Nc3ccc(Cl)cc3)cc12	0	0	0[10.9 µM]	0
CCCCNc1c(C(=O)OCC)c(C)nc2c1cnn2CC	0	16µM!	0	?
O=C(Nc1ccc(Cl)cc1)N1CCC(c2ccccc2)C1 (stereo not drawn)	?	12.6µM	0[10.9 µM]	?
Cc1ccc(S(=O)(=O)NC(=O)OC23COCN2COC3)cc1	0[9.22 µM]	0[9.22 µM]	0[10.9 µM]	0[11.4 µM]
COc1ccc(-c2cn3nc(SCC(=O)Nc4cccc(C)c4C)ccc3n2)cc1	0	16µM	0[10.9 µM]	0
CC(=O)c1cccc(NC(=O)c2cc3ccccn3n2)c1	13µM	13µM	0	?
COC1=C(OC)C(=O)c2ccccc2C1=O	6.31µM	3.98µM	0	0
CCc1ccccc1NC(=O)C1=C(C)C(=O)OC12CCCCCC2	0	-	-	-
CCn1cnc2cc(NC(=O)c3ccco3)ccc21	12.6µM	8.91µM	-	-
Cc1cccc(-c2nc(CN3CCCC(C(=O)NCCc4ccc(Cl)cc4)C3)c(C)o2)c1 (stereo not drawn)	?	13µM	0[10.9 µM]	?
CC(O)/C=C/c1ccc2ccccc2n1 (stereo not drawn)	25.1µM	?	0	0
O=C(Nc1cccc(-c2cn3ccsc3n2)c1)c1ccccc1	?	15.8µM	0	?
CCCN(CCC)CCNC(=O)C1CCN(c2nc3ccc(CC)cc3s2)CC1	12.6µM	?	0[10.9 µM]	?
CC(C)Oc1ccc(C(=O)NCC(c2ccc(N(C)C)cc2)N2CCc3ccccc32)cc1 (stereo not drawn)	0	0	0[10.9 µM]	0
CCc1ccc(C(=O)CC2(O)C(=O)N(Cc3ccc(C)cc3)c3ccccc32)cc1 (stereo not drawn)	0	?	0[10.9 µM]	?
CC1=C(C(=O)Nc2ccccc2C)C(c2ccccn2)n2nc(SCc3ccccc3F)nc2N1 (stereo not drawn)	0	6.3µM	0[10.9 µM]	0
COc1ccccc1NC(=O)CN1CCN(CC(=O)Nc2ccc3c(c2)OCCO3)CC1	0	25.1µM	0	?
COc1ccc(Nc2ccc3c(c2)=NC2(CCCCC2)[N+]=3[O-])cc1	5.01µM	6.31µM	0	?
Nc1ccc2oc(-c3ccc4nc[nH]c4c3)nc2c1	8.91µM	14.1µM	-	-
Cc1nnc(N2CCN(C(=O)Nc3cc(F)ccc3F)CC2)c2nn(-c3ccc(Cl)cc3)c(C)c12	?	13µM	0[10.9 µM]	0
O=C(NCc1ccccc1)c1ccc2c(c1)N(Cc1cccc(Cl)c1)C(=O)c1ccccc1S2(=O)=O	0	0	0[10.9 µM]	0
CC(=O)OC[C@@H]1O[C@H](CCO/N=C(\C)CCC(=O)OC[C@@H]2O[C@H](C#Cc3ccccc3)C=C[C@@H]2Oc2ccc(C)cc2)C=C[C@@H]1OC(C)=O	0[9.22 µM]	0[9.22 µM]	-	-
CC(=O)OCC1OC(C#CCCc2ccccc2)C=CC1OC(C)=O (stereo not drawn)	0[9.22 µM]	0[9.22 µM]	-	-
COc1ccc2[nH]c3nc(SCc4nnc(-c5ccccc5)o4)nnc3c2c1	0	0	0	0
Cc1ccc(CSc2nc(=O)c3c(C)cc(C)nc3n2C2CC2)cc1	0	0	0[10.9 µM]	?
SMILES	p53ts 32C tox	p53ts 39C kill	Peg3 imprint	IkB sig inh
Nc1ncnc2c1nc(Br)n2[C@@H]1O[C@H]2COP(=O)(O)O[C@@H]2[C@H]1O	0	0	-	?
Cc1ccc(C)c(N2CCN(C(=O)c3cc4ccc5cccnc5c4[nH]3)CC2)c1	0	0	0[10.9 µM]	0
O=c1c2c(nc3c(-c4cccc5ccccc45)c[nH]n13)CCC2	?	0	?	?
COc1ccc(-c2cc(C(=O)NCCc3ccccc3)c3c(-c4ccccc4)[nH]nc3n2)cc1	?	13µM	0[10.9 µM]	?
CCC(C(=O)NC1CCCCC1)n1c(SCc2cccc(C)c2)nc2ccncc21 (stereo not drawn)	13µM	10µM	0[10.9 µM]	0
CC(C)(C)C(=O)[C@H]([C@@H](c1ccccc1)N1CCOCC1)N1CCOCC1	0[9.22 µM]	0[9.22 µM]	-	0[11.4 µM]
Cc1ccc(C(=O)NCCc2ccc(S(N)(=O)=O)cc2)cc1-n1cnc2cccnc21	0	0	0[10.9 µM]	?
c1ccc2c(c1)CCN(Cc1nnnn1Cc1ccc3c(c1)OCO3)C2	0	0	0	0
CC(C)c1ccc(Nc2c(-c3ccccc3O)nc3cnccn23)cc1	?	5.01µM	0[10.9 µM]	?
c1cc2c(cc1C1CCCCC1)c1c3n2CCN[C@H]3CCC1	25.1µM	10µM	0	?
O=C(CSc1c2c(nc3cc(Cl)ccc13)CCCC2)N1CCN(c2ccccc2)CC1	?	25.1µM	0[10.9 µM]	?
Clc1cccc(-c2nnc(-c3ccccc3)o2)c1	10µM	13µM	0	?

From PubChem
